# SNCA expr inh = Primary qHTS assay for inhibitors of alpha-synuclein gene (SNCA) expression. HEK-293 SNCA-luciferase knock-in, luminescence, 24 h. Potency, µM (titrated, usually from 57.2 µM), actives largely listed as inhibitors. 140,000 compounds, 0.17% hits. AID 1671194, 2021; also: nearly all actives have a fitted effect of over 45% in size
# 3T3 cytotox = Cytotoxic Profiling in NIH 3T3 Cell Line of Diverse Libraries Using Quantitative High-Throughput Screening; NIH 3T3 viability, CellTiter-Glo ATP luminescence, 48-72 h; 94,000 compounds, 4.3% hits; AID 1345082, 2018; Potency, µM (highest dose often 96.7 µM), hits mostly inhibitors; also: nearly all actives have a fitted effect of over 55% in size
#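 Mouse fibroblast NIH 3T3 cells, 400 per well, received compound via pintool and were incubated for 48 or 72 hr prior to CellTiter-Glo ATP luminescence measurement.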
# SNCA viab count = GF-AFC viability counterscreen for inhibitors of alpha-synuclein gene (SNCA) expression; HEK-293-SNCA-luc viability, GF-AFC fluorescence, 24 h; AID 1671193, 2021; 150,000 compounds, 0.12% hits; Potency, µM (top dose mostly 57.1 µM), most hits filed as cytotoxic; also: nearly all actives have a fitted effect of over 30% in size
#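 Cytotoxicity counterscreen: after 24 h compound treatment of genome-edited SNCA-luciferase HEK-293 cells, live-cell protease substrate GF-AFC read by fluorescence after 30 min; activity scaled between DMSO (0%) and medium-only (-100%), curves Hill-fitted.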
# FLuc inh-1 = Firefly luciferase inhibition profiling of diverse chemical library using quantitative high-throughput screening | purified P. pyralis luciferase, luminescence, biochemical | 76,000 compounds, 2.5% hits | Luciferin 4-monooxygenase (Photinus pyralis), P08659 | AID 1347043, 2019 | Potency, µM (titrated, usually from 115 µM), actives largely listed as inhibitors; also: nearly all actives have a fitted effect of over 65% in size
#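 Cell-free enzyme assay, 10nM P. pyralis luciferase, luciferin and ATP each at 10uM. Inhibition profiled over a 6-point titration, read as luminescence.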
# hNpr1 antagonist = Natriuretic polypeptide receptor (hNpr1) antagonism - Primary qHTS; Atrial natriuretic peptide receptor 1 (Homo sapiens), P16066; 76,000 compounds, 1.6% hits; HEK293 hNpr1 GloSensor cGMP, ANP-stimulated luminescence; AID 1347048, 2019; Potency, µM (doses to about 46.3 µM), most hits filed as inhibitors; calls by dose curve; also: nearly all actives have a fitted effect of over 60% in size
# Target sequence (P16066 whole entry, looked up): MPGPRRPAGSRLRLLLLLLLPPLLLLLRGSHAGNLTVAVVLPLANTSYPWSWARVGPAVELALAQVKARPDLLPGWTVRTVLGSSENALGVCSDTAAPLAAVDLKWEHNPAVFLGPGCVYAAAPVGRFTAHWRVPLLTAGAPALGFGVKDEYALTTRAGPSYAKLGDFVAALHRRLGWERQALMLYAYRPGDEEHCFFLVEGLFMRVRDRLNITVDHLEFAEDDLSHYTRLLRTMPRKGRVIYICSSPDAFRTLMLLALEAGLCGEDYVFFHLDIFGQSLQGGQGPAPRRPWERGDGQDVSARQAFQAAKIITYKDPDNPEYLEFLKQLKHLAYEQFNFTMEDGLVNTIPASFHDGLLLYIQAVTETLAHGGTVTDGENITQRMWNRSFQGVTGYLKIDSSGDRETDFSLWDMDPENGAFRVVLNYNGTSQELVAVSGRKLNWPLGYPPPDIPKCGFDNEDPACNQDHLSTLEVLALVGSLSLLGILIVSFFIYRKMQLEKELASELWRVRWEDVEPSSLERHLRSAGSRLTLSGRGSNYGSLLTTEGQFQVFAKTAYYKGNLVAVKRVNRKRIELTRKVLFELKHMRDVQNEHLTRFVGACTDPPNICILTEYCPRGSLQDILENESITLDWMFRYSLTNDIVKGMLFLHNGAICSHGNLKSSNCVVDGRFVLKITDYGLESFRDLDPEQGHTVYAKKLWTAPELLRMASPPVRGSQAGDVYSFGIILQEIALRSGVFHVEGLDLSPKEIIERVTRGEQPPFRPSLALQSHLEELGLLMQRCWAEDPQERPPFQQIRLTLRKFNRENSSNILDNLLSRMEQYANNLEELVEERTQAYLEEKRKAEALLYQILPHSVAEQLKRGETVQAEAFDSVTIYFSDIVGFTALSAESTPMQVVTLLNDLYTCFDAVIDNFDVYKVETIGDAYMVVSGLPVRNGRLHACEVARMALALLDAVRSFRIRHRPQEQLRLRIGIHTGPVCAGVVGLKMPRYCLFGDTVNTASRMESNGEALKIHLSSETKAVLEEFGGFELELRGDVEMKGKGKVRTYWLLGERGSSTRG
#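 HEK293 cells stably expressing human Npr1 and cGMP GloSensor pGS-40F, loaded 2 h with 2% GloSensor reagent, given compound 30 min at room temperature. Luminescence read before and 20 min after 0.1 nM hNppA.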
# HEK293 tox = Cytotoxic Profiling in HEK 293 Cell Line of Diverse Libraries Using Quantitative High-Throughput Screening. 94,000 compounds, 6.6% hits. Potency, µM (doses to about 115 µM), most hits filed as inhibitors. HEK 293 viability, ATP luminescence (CellTiter-Glo), 48-72 h. AID 1345083, 2018; also: nearly all actives have a fitted effect of over 60% in size
#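 HEK 293 cells seeded at 250 cells/well were exposed to compound for 48 or 72 hr at 37 degree Celsius. Viability taken as ATP content by CellTiter-Glo luminescence.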
# FLuc SDR no ATP = Firefly luciferase (FLuc-C-HiBiT) SDR gain of signal screen - without ATP; Potency, µM (highest dose often 32.7 µM), actives largely listed as activators; shares compounds with FLuc inh-1; 1,300 compounds, 7.8% hits; Purified FLuc-C-HiBiT, Nano-Glo HiBiT luminescence, no ATP; also: nearly all actives have a fitted effect of over 55% in size
# FLuc SDR ATP = Firefly luciferase (FLuc-C-HiBiT) SDR gain of signal screen - plus ATP | shares compounds with FLuc inh-1 | 1,300 compounds, 8.7% hits | purified FLuc-C-HiBiT + ATP, HiBiT complementation luminescence | Potency, µM (doses to about 32.7 µM), most hits filed as activators;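 also: signal reports ligand binding via conformational change of the enzyme rather than luciferase catalysis; nearly all actives have a fitted effect of over 55% in size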
# FLuc inh-2 = Firefly luciferase (FLuc-C-HiBiT) enzymatic inhibition screen - Functional assay; shares compounds with FLuc inh-1; Potency, µM (top dose mostly 32.7 µM), hits mostly inhibitors; purified FLuc-C-HiBiT enzyme, luciferin luminescence; 1,300 compounds, 42% hits; AID 1963320, 2024; also: nearly all actives have a fitted effect of over 70% in size
# A number is an active result; 0 = inactive; ? = inconclusive; - = no result shown; [ ] = another dose, or the depositor's remark. This is a sample that favours compounds with a hit; in the whole collection about 7.2% have one here. Unless noted, calls follow the shape of the dose curve; as a rule, active = well fitted curve in the direction sought with a large enough effect; inconclusive = small, poorly fitted or top-dose-only effect, or another doubt; inactive = no such curve, though single readings can be large; an effect the other way counts as inactive or inconclusive.
SMILES,SNCA expr inh,3T3 cytotox,SNCA viab count,FLuc inh-1,hNpr1 antagonist,HEK293 tox,FLuc SDR no ATP,FLuc SDR ATP,FLuc inh-2
COc1ccc(CCNC(=O)C2CCCN(c3nc4c(C)cc(C)cc4s3)C2)cc1OC (configuration not stated),0,-,0,-,-,-,0,0,?
O=C(Nc1ccc(-c2nc3ccccc3s2)c(O)c1)c1ccccc1F,-,-,-,-,-,-,0,0,0
Cc1ncc(CC(=O)NCc2ccc3[nH]c(-c4ccccc4F)c(C)c3c2)c(=O)[nH]1,0,?,0,12.6µM,0,?,0,0,?
C=CCOC(=O)C1=C(C)N=C2SC=C(CC(=O)NCC(C)C)N2C1c1ccccc1Cl (configuration not stated),0,0,0,0,?,?,-,-,-
CCCCc1ccc(NC(=O)c2ccc3c(c2)N(S(C)(=O)=O)CC3)cc1,0,0,0,0,0,0,-,-,-
Cc1ccc(C(=O)Nc2cccc(C(=O)O)c2)cc1,-,-,-,-,-,-,12.4µM,0.0495µM,0.0556µM
Cn1cc(CN2CCN(C(=O)c3ccoc3)CC2)ccc1=O,0,0,0,0,0,0,-,-,-
Clc1cccc(CN2CC(CNc3cccnc3)C3(C2)CN(c2ccccc2)C3)c1 (configuration not stated),?,?,0,0,0,?,-,-,-
COc1ccc(-c2cc(C(=O)NCc3ccccc3Cl)c3cnn(C)c3n2)cc1,0,?,0,-,-,?,-,-,-
C=CCNC(=O)[C@@H]1Cc2c[nH]c3cccc(c23)[C@H](CC(C)C)N1,0,?,0,0,0,?,-,-,-
O=C(CC1=C2CCCCC2NC1=O)NCCc1c[nH]c2ccccc12 (configuration not stated),0,0,0,0,0,?,-,-,-
CCc1ccc(Nc2nc(-c3ccccc3F)no2)cc1,0,?,0,2.5µM,13µM,?,0,0,6.2µM
CCN1C(=O)CCc2cc(NC(=O)c3ccc(OC(F)(F)F)cc3)ccc21,0,44.7µM,0,14.1µM,0,50.1µM,0,0,?
COc1ccc(C)cc1NC(=O)c1ccc2c(Cl)c3c(nc2c1)CCC3,0,-,0,-,-,-,0,0,?
Cc1noc(C)c1CC(=O)N1C[C@@H](Oc2ccccc2)C[C@@H]1C(=O)N1CCOCC1,0,0,0,0,0,0,-,-,-
O=C(Nc1ccccc1)Nc1ccc([C@@H](O)[C@H]2COCC(=O)N2Cc2cccnc2)cc1,0,0,0,0,0,0,-,-,-
CCc1ccc(CN2CCC([C@@H]3CNC[C@H]3CO)CC2)cc1,?,?,0[12.5 µM],0,0,?,-,-,-
Cc1cc(-c2nc3cc(F)ccc3s2)ccc1NC(=O)[C@@H](N)CCCCN,-,-,?,-,-,-,0,?,2.48µM
Cc1ccc(NC(=O)C2CCN(c3nc(-c4ccc(C(C)C)cc4)no3)CC2)c(Cl)c1,?,-,0,-,-,-,0,?,?
CN(Cc1ccc(F)cc1)Cc1ccccc1C(F)(F)F,0,?,0,0,0,0,-,-,-
COc1ccc(CC(=O)NCCc2sc(-c3cccc(F)c3)nc2C)cc1,0,-,0,-,-,-,-,-,-
COc1ccccc1C(=O)NCCn1ccn2nc(-c3ccc(C)cc3C)cc2c1=O,0,?,0,10µM,0,?,0,0,?
O=C1CCN(C(=O)c2cccs2)CCCCCCN1,0,0,0,0,0,0,-,-,-
Cc1ccc(C(=O)N2CC(c3nnc(-c4ccc(C)cc4)o3)C3(CCOCC3)C2)cc1 (configuration not stated),0,0,0,0,0,0,-,-,-
CCn1c(CN(C)C)nnc1C1CCN(C(=O)Cn2nc(C)cc2N)CC1,0,0,0,0,0,0,-,-,-
SMILES,SNCA expr inh,3T3 cytotox,SNCA viab count,FLuc inh-1,hNpr1 antagonist,HEK293 tox,FLuc SDR no ATP,FLuc SDR ATP,FLuc inh-2
Cc1cc(-c2nc3ccccc3s2)ccc1NC(=O)c1cc(Cl)ccc1Cl,0,-,0,-,-,-,0,0,0
CC(=O)c1cccc(NC(=O)c2nc3ccccc3n(C)c2=O)c1,0,-,?,-,-,-,4.42µM,?,3.13µM
CCc1cccc2c(C(CC(=O)NCCOC)c3ccc(OC)cc3OC)c[nH]c12 (configuration not stated),0,0,0,0,0,?,-,-,-
Cc1cc(C)cc(OCC(=O)Nc2ccc(-c3nc4ccccc4s3)cc2)c1,0,-,0,-,-,-,0,0,0
COc1ccc(CC(=O)Nc2ccc(-c3nc4ccccc4s3)cc2Cl)cc1,0,-,0,-,-,-,0,0,0
Cc1ccc(C2=NC(c3ccccc3)=Nc3ccc(Cl)cc3N2)cc1,0,-,0,-,-,-,0,0,0
COc1ccc(-n2ncc3c(NC4CCCC4)ncnc32)cc1,0,-,0,-,-,-,?,?,1.76µM
O=C1CCN(Cc2ccc(F)cc2F)CCCC(c2nc(-c3cccnc3)no2)CCN1 (configuration not stated),0,?,0,0,0,?,-,-,-
NCCc1cccc(CN2CCC(OCc3ccccc3)CC2)c1,0,?,0,0,0,?,-,-,-
COc1ccc(-c2ccc3nc(-c4cccc(Cl)c4)oc3c2)c(OC)c1OC,0,0,0,?,0,?,-,-,-
O=C(NC1CCN(Cc2cccc(-c3cccs3)c2)CC1)C1CCCC1,0,0,0[12.5 µM],-,-,0,-,-,-
Oc1cc(-c2nc3ccccc3s2)cc2c1OCCN(Cc1cn[nH]c1-c1ccc(Cl)cc1)C2,-,-,-,-,-,-,0,0,0
CN1C[C@H](NCc2cccc3c2OCO3)CCC[C@@H](C(=O)NCc2cc(F)cc(F)c2)CC1=O,0,?,0,0,0,0,-,-,-
O=C(NCC1CN(S(=O)(=O)c2cccnc2)CC12CCOCC2)N1CCCC1 (configuration not stated),0,0,0,-,-,0,-,-,-
CN(C)C(=O)c1cccc2c1CCN2C(=O)Nc1ccc(F)cc1,0,0,0,13µM,0,0,0,6.2µM,3.9µM
Fc1ccc(Cc2nc3nccc(-c4cccs4)n3n2)cc1,0,?,0,0,0,?,-,-,-
COc1ccc(CN2CCOC[C@H](OCC(=O)N(C)C)C2)cc1,0,0,0,0,0,0,0,0,0
CC(C)n1cnnc1CNC(=O)[C@H]1CNC[C@H](C(=O)N2CCOCC2)C1,0,0,0,0,0,0,-,-,-

# Compound activity (PubChem BioAssay)
